# Bioassay records as filed in PubChem BioAssay.
# Only some compounds are listed: those with a hit (about 2.8% of all), similar ones and a draw of the others.
# sPLA2-III inh = human group III sPLA2 inhibitors, primary screen, biochemical, QFRET, BODIPY PC-A2 liposome substrate | Group 3 secretory phospholipase A2 (Homo sapiens), Q9NZ20 | QFRET BODIPY PC-A2 liposome hydrolysis, fluorescence | inhibition, % at 12.2 µM | 370,000 tested, 0.56% active | AID 743126, 2013;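 active means inhibition above mean plus 3 SD of compounds lying within the high and low control bounds, cut at about 19% in these data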;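 further: 0% = median of test compound wells and 100% = no enzyme DMSO wells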
# Target sequence (Q9NZ20 whole entry, looked up): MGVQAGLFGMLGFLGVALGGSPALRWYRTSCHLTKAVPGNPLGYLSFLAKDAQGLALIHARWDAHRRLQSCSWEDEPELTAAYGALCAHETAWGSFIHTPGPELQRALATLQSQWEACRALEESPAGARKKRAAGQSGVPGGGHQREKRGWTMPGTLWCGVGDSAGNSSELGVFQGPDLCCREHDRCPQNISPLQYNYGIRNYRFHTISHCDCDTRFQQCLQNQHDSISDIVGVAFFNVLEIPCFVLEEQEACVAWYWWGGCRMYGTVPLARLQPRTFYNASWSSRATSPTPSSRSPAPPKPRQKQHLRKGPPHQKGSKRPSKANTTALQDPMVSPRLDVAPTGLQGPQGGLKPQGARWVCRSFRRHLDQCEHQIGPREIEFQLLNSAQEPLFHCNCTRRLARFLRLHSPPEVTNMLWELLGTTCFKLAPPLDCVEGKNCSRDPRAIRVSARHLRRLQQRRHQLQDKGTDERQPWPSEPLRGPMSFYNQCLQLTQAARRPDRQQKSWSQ
# MsrA inh = bovine MsrA enzyme inhibitors, primary screen, biochemical, absorbance, HTS; 360,000 tested, 0.75% active; inhibition, % at 15.5 µM; Methionine sulfoxide reductase A (Bos taurus); purified bovine MsrA, absorbance read-out; in the data active means inhibition above about 4.5%;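 further: 0% = vehicle wells with enzyme and 100% = reference inhibitor wells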
# bovine MsrA act = bovine MsrA enzyme activators, primary screen, biochemical, absorbance, HTS. Methionine sulfoxide reductase A (Bos taurus). purified bovine MsrA, absorbance read-out. activation, % at 10.6 µM. 360,000 tested, 0.3% active; in the data active means activation above about 7.5%;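 further: 0% = vehicle and 100% = reference activator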
# rCAG binder = binders of r(CAG) RNA repeats, primary screen, biochemical, fluorescence; r(CAG) RNA repeat, TO-PRO-1 dye displacement fluorescence; inhibition, % at 3 µM; 370,000 tested, 1.3% active;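 active means inhibition above the plate cutoff, the mean of all test compounds on that plate plus 3 SD, cut at about 35% in these data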;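 further: 0% = DMSO alone and 100% = 100 µM mitoxantrone as full dye displacement; higher means more dye released from RNA so lower well fluorescence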
# hGIII sPLA2 conf = human group III sPLA2 inhibitors, confirmation, biochemical, QFRET, triplicate. AID 743280, 2014. 2,000 tested, 34% active. shares compounds with sPLA2-III inh. inhibition, % at 12.2 µM. recombinant hGIII-sPLA2, BODIPY PC-A2 QFRET fluorescence;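 active means mean inhibition across triplicates above the hit cutoff set in the earlier primary screen, cut at about 19% in these data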;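 further: 0% = enzyme with DMSO and 100% = DMSO wells lacking enzyme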
# BODIPY interf = 535nm fluorescence optical interference, confirmation, artefact control for HGIII-sPLA2 inhibitor project, biochemical, QFRET; BODIPY FL product fluorescence interference; 2,000 tested, 8.5% active; shares compounds with sPLA2-III inh; inhibition, % at 12.2 µM;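 active means average inhibition above the solvent-only control mean plus 3 SD, cut at about 6% in these data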;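 further: 0% = DMSO with substrate plus product and 100% = DMSO with substrate alone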
# 535nm interf DR = 535nm fluorescence optical interference, dose response, artefact control for HGIII-sPLA2 inhibitor project, biochemical, QFRET | 240 tested, under 10 active | BODIPY FL product fluorescence interference, cell-free | shares compounds with sPLA2-III inh | IC50, µM;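 active means IC50 at or below 10 µM; inactive means IC50 above 10 µM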
# An asterisk follows results filed as active; / = no result shown.
SMILES,sPLA2-III inh,MsrA inh,bovine MsrA act,rCAG binder,hGIII sPLA2 conf,BODIPY interf,others
COc1ccc(CN2CCN(c3nc4ccccc4s3)CC2)cc1,-2.3,-0.1,-4.4,-2.6,/,/,
COc1cccc(NC(=O)C2(C)CCN2C(=O)Cc2ccc(-c3ccccc3)cc2)c1 (stereo not drawn),-14.9,-0.6,-2.2,5.6,/,/,
CCOC(=O)C1CCCN(C(=O)c2ccc(NS(=O)(=O)c3ccc4[nH]c(=O)[nH]c4c3)cc2)C1 (stereo not drawn),-3.1,-0.3,-10.8,2.0,/,/,
CCCCC(=O)NC(c1ccccc1OC)c1ccc2cccnc2c1O (stereo not drawn),30.7*,0.9,-9.5,0.9,27.7*,-11.4,535nm interf DR=>122
CSc1ccc(CNc2ccc(C)cc2)cc1,22.1*,-0.4,-3.4,-3.0,15.8,4.1,
COc1ccc(/C(N)=N/OC(=O)Cc2cccs2)cc1OC,-4.7,-0.2,-8.7,2.4,/,/,
CCOc1ccc(NC(=S)Nc2ccc(Br)cc2Cl)cc1,6.0,-0.9,-2.7,-0.5,/,/,
CCOC(=O)c1cc(N)cc([N+](=O)[O-])c1,23.4*,0.5,-2.9,-1.7,2.5,-3.6,
COc1cc(C2Nc3cc(C)c(C)cc3NC3=C2C(=O)CC(C)(C)C3)ccc1OC(C)=O (stereo not drawn),24.3*,3.9,-3.8,-8.4,8.3,-8.6,
COc1cccc(-c2cc3c(c4c2ccn4C)C2CCC3C2)c1 (stereo not drawn),19.3*,0.8,-2.9,12.2,-5.2,1.6,
CC1(C)CC(=O)C2=C(C1)Nc1ccccc1NC2c1ccc(F)cc1 (stereo not drawn),-1.5,2.7,-6.2,-4.7,/,/,
NC(N)=NC(=S)Nc1ccc(Cl)cc1,21.5*,0.5,-0.2,-3.7,17.9,-3.6,
COc1cccc(Sc2ccccc2CN(C)C)c1,20.2*,-0.7,-2.9,1.8,-3.2,-19.2,
CCOc1ccc(N2C(=O)CC(NCC3CCCO3)C2=O)cc1 (stereo not drawn),6.0,0.5,-12.2,4.0,/,/,
O=C(NNc1nc2cc3c(cc2s1)OCO3)c1ccc(F)cc1,23.2*,1.5,-5.8,7.8,37.7*,0.2,535nm interf DR=>122
COC(=O)c1ccc(CN(c2ccccn2)S(=O)(=O)c2ccccc2)cc1,3.2,1.4,-5.8,2.0,/,/,
CC(C)(C)NC(=S)N1CCC2CC1c1cc(-c3ccc4c(c3)OCO4)ccc12 (stereo not drawn),21.8*,0.0,-9.3,8.2,4.9,-18.2,
COC(CNC(=O)c1ccc(N2CCC3(CC2)OCCO3)c([N+](=O)[O-])c1)OC,23.0*,0.6,-1.4,-2.4,2.9,-8.8,
O=C(/C=C/c1cccs1)NC(=S)NNC(=O)c1ccccc1O,42.2*,6.9*,-7.1,37.6*,32.2*,2.8,535nm interf DR=>122
Cc1nnsc1Sc1ccccn1,-0.1,-1.8,-4.2,-1.3,/,/,
Cc1ccc(/C=C/C(=O)N2CCN(Cc3ccccc3)CC2)o1,-3.9,1.3,1.2,0.1,/,/,
Cc1cccc(-n2c3nc(=O)[nH]c(=O)c-3cc3cc([N+](=O)[O-])ccc32)c1,25.2*,0.1,-2.7,3.7,19.5*,6.6*,
COc1ccccc1-c1cc2c(c3c1ccn3C)C1CCC2C1 (stereo not drawn),22.3*,0.9,-7.4,2.9,4.0,-2.7,
O=C1N/C(=N\N=C\c2cccs2)SC1Cc1ccc(Cl)cc1 (stereo not drawn),-5.5,-0.3,-4.0,15.9,/,/,
Cc1cccc(-n2cc(-c3ccccc3)[nH]c2=S)c1,20.3*,1.1,3.8,4.5,31.2*,2.7,
CCOC(=O)CSc1nc(C(C)(C)C)nc2ccccc12,-4.5,-0.8,-1.2,-9.4,/,/,
COc1cc(C(=O)Nc2ccncc2)cc(OC)c1OC,20.6*,0.7,0.4,-0.6,-3.0,-8.0,
O=C(NC(=S)NNC(=O)c1ccccc1O)c1ccco1,27.6*,2.0,-0.9,2.1,19.0,-4.7,
